HIV RNase H inh-1 – blocks HIV-1 RNase H cleavage of RNA/DNA duplex | P04585 | 1.9% of 65,000 active | RT-RNase H RNA/DNA duplex cleavage, fluorescence | inhibition, % at 10 µM; in the data active = inhibition above about 50%
HIV RNase H inh-2 – confirmation of HIV-1 reverse transcriptase RNase H inhibitors; shares compounds with HIV RNase H inh-1; Recombinant RT RNase H, fluorescent RNA/DNA duplex cleavage; inhibition, % at 10 µM; 39% of 1,000 active; in the data active = inhibition above about 48%
Starred values were filed as active, the others as inactive; ? = inconclusive. Only a selection was taken, and hits are over-represented in it overall.

SMILES	HIV RNase H inh-1	others
CCOc1ccccc1NC(=O)C1CC2CCCC(C1)C2=O (configuration not stated)	-11
COc1ccc(OC)c(CCNC(=O)Cn2sc3nc(C)cc(C)c3c2=O)c1	97*	HIV RNase H inh-2=57*
Cc1cccc(S(=O)(=O)c2c(N)n(Cc3ccco3)c3nc4ccccc4nc23)c1	3
O=C(CSc1nnc(-c2ccccn2)n1Cc1ccccc1)NC1CCCC1	1
Nc1ccc2nc(-c3ccc(Cl)cc3)[nH]c2c1	3
Cc1ccc(-n2c(SCC(N)=O)nc3c([nH]c4ccccc43)c2=O)cc1	-1
CCOC(=O)Cc1csc(SCn2nnc3ccccc3c2=O)n1	-36
CC(=O)N1CCc2cc(S(=O)(=O)NC(CC(C)C)C(=O)Nc3ccc4c(c3)OCCO4)ccc21 (configuration not stated)	0
CC1CCN(C(=O)CSc2nnc(-c3cc4ccccc4cc3O)n2Cc2ccco2)CC1	17
CCc1c(C)sc(NC(=O)c2cc(C)no2)c1C#N	60*	HIV RNase H inh-2=12
CC1=C(C)NC(=S)SC1	55*	HIV RNase H inh-2=5
CCN(C(=O)Cc1cccs1)c1nnc(-c2cc(OC)c(OC)c(OC)c2)s1	-20
CCOC(=O)CC(=O)CSc1nnc2c(n1)[nH]c1ccccc12	-11
CCC(C)c1ccc(O)c(N)c1 (configuration not stated)	60*	HIV RNase H inh-2=4
COc1cccc(CNC(=O)c2ccc3nc[nH]c3c2)c1	0
CCCCN=CC1=C(O)C(C(=O)OC)C(C)(C)CC1=O (configuration not stated)	-8
Cn1c(Cc2ccccc2)nnc1SCC(=O)Nc1ccc2c(c1)OCO2	-4
Clc1ccccc1-c1nnc2sc(-c3cccs3)nn12	1
CCOc1ccc(NC(=O)CN(c2cc(C)cc(C)c2)S(=O)(=O)c2c(C)noc2C)cc1	-3
CCCNC(=O)c1cc(-c2ccco2)on1	-5
CC(C)(C)c1ccc(SCC(N)=O)cc1	-12
Cc1ccc2nc(NC(=O)CN(C)S(=O)(=O)c3ccc(Br)s3)sc2c1	-4
CCOC(=O)C1=C(C)OC(N)=C(C#N)C1c1ccoc1 (configuration not stated)	-89
COc1ccc(NC(=O)CSc2nnc(CNC(=O)COc3ccc(Cl)cc3)o2)c(OC)c1	-33
CCc1c(C)sc(NC(=O)CC#N)c1C#N	38
SMILES	HIV RNase H inh-1	others
CCOc1ccc(N2C(=O)c3cccnc3C2Nc2ccc(Cl)cc2)cc1 (configuration not stated)	20
CCOC(=O)Cc1nnc(NC(=O)CSc2nnc3c4ccccc4n(C(C)C)c3n2)s1	2
CCc1nnc(NC(=O)c2ccc(S(=O)(=O)N(CC)Cc3ccccc3)cc2)o1	22
CN(C)c1ccc2c(c1)N=C(c1ccco1)OP2(=S)N1CCOCC1 (configuration not stated)	89*	HIV RNase H inh-2=68*
COc1ccc(Cl)cc1NC(=O)c1ccoc1C	-63
COc1ccc2c(c1OC)C(=O)OC2CC(=O)c1ccc(N(C)C)cc1 (configuration not stated)	2
O=C1CC(c2ccco2)Cc2nc(Nc3nc(-c4ccccc4)c4ccccc4n3)ncc21 (configuration not stated)	73*	HIV RNase H inh-2=66*
O=C(NCc1ccco1)c1cc(-c2cccnc2)nc2ccccc12	5
CN1C(=O)CC(N2CCN(CC(=O)N3CCCC3)CC2)C1=O (configuration not stated)	1
Cc1nc(N)sc1-c1csc(Nc2ccccc2)n1	-2
Cc1nn(C(=O)c2ccc3c(c2)OCO3)c(N)c1-c1ccccc1	-7
CC1(CC(=O)O)C(=O)N=C2C=CC=CN21 (configuration not stated)	-2
O=C(Cc1c(C(=O)O)[nH]c2ccccc12)NCCN1CCN(c2ccccc2F)CC1	7
COc1ccc(Cn2c(CCC(=O)O)nc3cccnc32)cc1	3
O=C(CCNS(=O)(=O)c1cccc2nsnc12)NC1CCN(Cc2ccccc2)CC1	-1
CCOC(=O)c1cc2sc(C)cc2n1CC(=O)Nc1ccc2c(c1)OCCO2	58*	HIV RNase H inh-2=?
O=C(NCc1ccco1)c1cc2nc(-c3ccc4c(c3)OCO4)cc(C(F)(F)F)n2n1	16
O=C(COc1ncnc2ccccc12)c1ccc2c(c1)OCCO2	2
COc1cccc(N2CC(O)Cn3c2nc2c3c(=O)n(CCCc3ccccc3)c(=O)n2C)c1 (configuration not stated)	-1
CC(=O)Oc1ccc(NC(=O)CSc2ccccc2)cc1	-31
COC(=O)C1=C(C)OC(N)=C(C#N)C1c1ccccc1 (configuration not stated)	-41
c1ccc(Cc2nnc3sc(-c4cccs4)nn23)cc1	85*	HIV RNase H inh-2=33
Cc1ccc(C)n1-c1cccc(C(=O)O)c1	71*	HIV RNase H inh-2=?
COc1ccccc1-c1coc2cc(O)cc(O)c2c1=O	-2
COc1ccc(-n2c(SCC(=O)N3CCCC3)nc3c([nH]c4ccccc43)c2=O)cc1	87*	HIV RNase H inh-2=88*
SMILES	HIV RNase H inh-1	others
OCn1ncn(-c2ccccc2)c1=S	9
CCn1c(N)c(C(=O)NC2CCCCC2)sc1=S	-25
O=C1CC(C2CCCO2)C(=O)N1Cc1ccccc1 (configuration not stated)	-1
CCc1nc2oc3ccccc3c(=O)c2c(=O)n1-c1ccccc1	-10
COc1ccccc1NC(=O)c1ccccc1SC	-44
CS(=O)(=O)N1CCC(C(=O)Nc2ccc(Br)cc2F)CC1	-5
COC(=O)c1ccccc1NC(=O)c1sc(=S)n(C)c1N	87*	HIV RNase H inh-2=74*
COc1ccc(C(=O)Nc2ccc(N3CCOCC3)cc2)cc1OC	2
Cc1cc(C)n(C(C)n2nc(C)cc2C)n1	-8
COc1ccccc1N1CCN(CCCNC(=O)Nc2ccccc2)CC1	-1
CCn1c(=O)cc(SCC(=O)Nc2ccccc2N2CCN(C)CC2)c2ccccc21	-2
Cc1cc(C(=O)OCn2nnc3ccccc3c2=O)c(C)n1-c1ccccc1	-36
COc1ccc(/C(O)=C2/C(=O)C(=O)N(CCN3CCOCC3)C2c2ccccn2)cc1 (configuration not stated)	-4
CC12CCC(C(=O)N3CCN(C(=O)C45CCC(C)(C(=O)O4)C5(C)C)CC3)(OC1=O)C2(C)C	-4
O=C(COc1ccc(Cl)cc1)Nc1nnc(-c2ccc3c(c2)CCCC3)o1	87*	HIV RNase H inh-2=67*
CC(NC(=O)Nc1ccccc1O)(C(F)(F)F)C(F)(F)F	-6
O=C(NC1CCCCCC1)C1CC(=O)N(Cc2ccccc2)C1 (configuration not stated)	9
CCn1c(SCC(=O)Nc2ccc(N(C)C)cc2)nnc1-c1cccc(C)c1	6
Cc1ccccc1NC(=O)CSc1nc2c(c(-c3ccco3)c1C#N)CCCC2	59*	HIV RNase H inh-2=73*
COc1cccc(NC(=O)CSc2nnc(-c3cccs3)n2C)c1	3
O=C1C(Cl)=C(N2CCN(Cc3ccccc3)CC2)C(=O)N1c1ccccc1	85*	HIV RNase H inh-2=-3
COc1ccccc1NC(=O)c1cc2ccc(O)cc2o/c1=N\O	-12
CSc1nc(-c2ccccc2)nc2[nH]ccc(=O)c12	6
O=C(CSc1ncn[nH]1)c1ccccc1	70*	HIV RNase H inh-2=67*
CC1CCCCN1CC(=O)Nc1sc2c(c1C#N)CCC2 (configuration not stated)	9
Cc1ccc(C(=O)NC(C)(COc2nonc2C)COc2nonc2C)cc1	5
CCc1nnc(NC(=O)CSc2nc(-c3ccc(OC)cc3)ns2)s1	30
